Rows were chosen to be rich in hits. Some 1.6% of all compounds tested hit in one or more screens of this group.
Fam108B inh: mouse Fam108B serine hydrolase inhibitors, primary screen, counter-screen for RBBP9 inhibitor project, biochemical, fluorescence polarization | recombinant Fam108B, FP-Rh probe fluorescence polarization | inhibition, % at 9.51 µM | 300,000 tested, 0.33% active;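 active = inhibition above the screen mean inhibition plus 3 SD, computed separately per campaign, cut at about 18% in these data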;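 note: inhibitors lower polarization as less probe binds the enzyme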
MEX-5 binding: MEX-5 zinc finger RNA-binding disruptors – biochemical, C. elegans, fluorescence polarization, MLPCN library, primary screen; MEX-5/FITC-TCR2 RNA binding; active compounds read low; activity score (negative = inhibition of binding), % at 10 µM; 300,000 tested, 0.38% active; AID 1832, 2009;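 active = inhibition past about -25% in most replicates, and total fluorescence under double the plate's negative control median, limit read from the data; inconclusive = replicates evenly split on the limit, or fluorescence at least double controls; inactive = too little inhibition in most replicates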;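 note: 0% = DMSO and -100% = 5 µM competing unlabeled TCR2 RNA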
LYPLA1 inh: LYPLA1 inhibitors, primary screen, counter-screen for PME1 inhibitor project, biochemical, fluorescence polarization, FP-Rh probe ABPP. 320,000 tested, 0.16% active. inhibition, % at 5.9 µM. Acyl-protein thioesterase 1 (Homo sapiens), O75608. recombinant LYPLA1;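 active = inhibition above the mean of all tested compounds plus 3 SD, set per campaign, cut at about 14% in these data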;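 note: inhibitors block serine hydrolase probe labeling of LYPLA1 so polarization falls; 0% = enzyme with DMSO and 100% = wells lacking LYPLA1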
PME-1 inh: PME-1 inhibitors via competitive probe labeling, primary screen, biochemical, fluorescence polarization, FP-Rh probe, HTS; recombinant PME-1; 320,000 tested, 0.53% active; Protein phosphatase methylesterase 1 (Homo sapiens), Q9Y570; inhibition, % at 5.9 µM;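 active = inhibition above the campaign mean of all compounds plus 3 SD, cut at about 26% in these data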;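 note: competitive labeling of PME-1 active site by serine hydrolase directed probe; 0% = PME-1 with DMSO and 100% = wells lacking PME-1 enzyme; inhibitors block probe labeling so polarization falls and inhibition rises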
PREPL inhibitor: PREPL enzyme inhibitors, primary screen, biochemical, fluorescence polarization | AID 2751, 2010 | recombinant PREPL, fluorescence polarization activity-based probe | Prolyl endopeptidase-like (Homo sapiens), Q4J6C6 | 320,000 tested, 0.68% active | inhibition, % at 5.96 µM;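 note: 0% = enzyme with DMSO and 100% = wells lacking enzyme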
LYPLA2 counter: LYPLA2 inhibitors, primary screen, counter-screen for PME1 inhibitor project, biochemical, fluorescence polarization, FP-Rh probe ABPP. Acyl-protein thioesterase 2 (Homo sapiens), O95372. recombinant LYPLA2. inhibition, % at 5.9 µM. 320,000 tested, 0.38% active. AID 2177, 2009;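 active = inhibition above the screen-wide mean plus 3 SD, limit set per campaign, cut at about 26% in these data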;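 note: 0% = LYPLA2 with DMSO and 100% = wells lacking LYPLA2 enzyme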
PREPL confirm: human PREPL enzyme inhibitors, confirmation, biochemical, fluorescence polarization; shares compounds with PREPL inhibitor; recombinant PREPL, fluorescence polarization activity probe; inhibition, % at 5.96 µM; 2,000 tested, 67% active; AID 2803, 2010;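 note: 0% = protein with DMSO and 100% = wells lacking protein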
Active calls of the source: *; i = inactive; ? = inconclusive; · = no result shown. Cut-off read from the data, not from the text of the source, unless noted: active = inhibition above about 43%; inactive = the rest.

SMILES | Fam108B inh | MEX-5 binding | LYPLA1 inh | PME-1 inh | PREPL inhibitor | LYPLA2 counter | PREPL confirm
c1cncc(N=c2scc(-c3cccc4ccccc34)n2CCCn2ccnc2)c1 | 1 | 0 | 6 | 14 | 53* | 4 | 54*
Cc1cc(NC(=O)c2c(Br)cnn2C)no1 | · | 1 | · | · | · | · | ·
O=C(Nc1ccc2nc(-c3ccco3)c(-c3ccco3)nc2c1)N1CCN(c2ccccn2)CC1 | 10 | -30* | -6 | 3 | 74* | -7 | 38
CCCN(CCC)C(=O)CSc1nc2n[nH]c(C)c2c(=N)n1-c1ccc(OCC)cc1 | -1 | 1 | -5 | 4 | 55* | -4 | 41
COc1ccccc1NCC(=O)N/N=C/c1c(O)ccc2ccccc12 | 7 | ? | -2 | 18 | 8 | 3 | ·
Cc1ccc(CNC(=O)C2CCN(S(=O)(=O)c3c(C)noc3/C=C/N(C)C)CC2)cc1 | 2 | -9 | -3 | 2 | 15 | 0 | ·
O=C(O)c1cc(O)c2c(c1)[C@@H]([C@H]1c3cc(C(=O)O)cc(O)c3C(=O)c3c(O[C@@H]4O[C@H](CO)[C@@H](O)[C@H](O)[C@H]4O)cccc31)c1cccc(O[C@@H]3O[C@H](CO)[C@@H](O)[C@H](O)[C@H]3O)c1C2=O | · | · | · | · | 96* | · | 42
Cc1c(C)n(C)c2ccc(C(=O)NCCCN3CCN(c4ccccc4F)CC3)cc12 | 1 | 1 | 1 | 1 | 44* | 7 | 42
O=[N+]([O-])c1cc(Cl)ccc1N1CCCC1 | -2 | -2 | -4 | 5 | 15 | 3 | ·
CNC(=O)/C(=C\c1ccc2c(c1)OCO2)NC(=O)c1ccc(Br)cc1 | 2 | 2 | -3 | 1 | 9 | -2 | ·
O=C(N1CCOCC1)N1CCN(CC(O)COc2ccc3ccccc3c2)CC1 (stereo not drawn) | -3 | -3 | 1 | -1 | 26 | -2 | ·
COc1cc(C=O)ccc1OCc1c(C)noc1C | -5 | 2 | 3 | 5 | 4 | 4 | ·
Cc1nn2c(nc1=O)NNC2(C)C(C)(C)C (stereo not drawn) | -1 | · | 0 | 1 | 4 | 3 | ·
COc1cc(-c2nnc(-c3ccncc3)o2)ccc1OCc1ccccc1 | -2 | 1 | 3 | -6 | 44* | 15 | 43
CN1CC=C2C(C#N)=C(N)C(C#N)(C#N)C(CCc3ccccc3)C2C1 (stereo not drawn) | 2 | · | -1 | 3 | -19 | -2 | ·
CCN(CC)c1ccc(C=Nc2ccc(C)cc2C)c(O)c1 | 6 | -1 | 1 | 4 | -6 | -2 | ·
O=C(c1ccco1)N1CCN(c2ccc(F)cc2)CC1 | 5 | -1 | 4 | 6 | 6 | 6 | ·
CN1CCN(C(=O)C2=C[C@@H](c3ccc(C(F)(F)F)cc3)C[C@@H](OCc3ccc(CO)cc3)O2)CC1 | 6 | 0 | -2 | -4 | 59* | -7 | 59*
Cc1c(C(=O)N2CCN(Cc3ccc4c(c3)OCO4)CC2)sc2ncnc(N3CCN(c4ccccc4F)CC3)c12 | -2 | -4 | -3 | 0 | 48* | 5 | 44*
O=C1COc2ccc(-c3csc(=Nc4ccc(OC(F)F)cc4)n3CC3CCCO3)cc2N1 (stereo not drawn) | 0 | 0 | -6 | 8 | 46* | 4 | 49*
COc1ccc(C(=O)c2coc3ccc(O)c(CN4CCCC4)c23)cc1 | 3 | 2 | -3 | -5 | 55* | 1 | 54*
CCN1C(=O)[C@H]2[C@@H](c3ccc(-c4ccc(Cl)c(Cl)c4)cc3)N[C@@](C)(C(=O)OC)[C@H]2C1=O | -2 | 2 | 9 | -8 | 46* | 22 | 43
COc1ccc(-[n+]2c(C)cc(/C=C3\Sc4ccccc4N3C)cc2C)cc1 | 4 | ? | 3 | -4 | 70* | 8 | 69*
